Shown is part of a subset that was picked to be rich in hits.
USP2a block: blocks human ubiquitin-specific protease USP2a; USP2 core, Ub-CHOP2 coupled fluorogenic reporter, 485/531; Potency, µM (doses to about 38.3 µM), without a hit: top-dose activity change, negative = inhibition, actives largely listed as inhibitors; actives 0.01% (n = 330,000); AID 463254;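 further: plate controls were DMSO wells for no effect and full inhibition by NEM control for full effect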
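Cell-free coupled assay: 10nM USP2 core preincubated 30min RT with compound in Tris-HCl pH 8.0/CaCl2/CHAPS buffer, then 25nM Ub-CHOP2 and 25nM reporter substrate; fluorescence (Ex 485/Em 531) read after 60min RT, normalized to NEM inhibition, concentration-response curves fitted.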
Integrin act MD: activators of alpha7 integrin expression for muscular dystrophy; alpha7betagal myoblasts, beta-gal FDG fluorescence, 48 h; Potency, µM (series often up to 38.3 µM), without a hit: at the top dose activation, most hits filed as activators; actives 0.064% (n = 350,000);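 further: 100% = response of the positive control SU9516; nearly all actives have a fitted effect of over 60% in size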
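alpha7betagal+/- myoblasts (passage 13, 250/well) treated 48 h at 37C with compounds at 1:260 dilution of DMSO stock. Lysed, then beta-galactosidase activity read as FDG fluorescence (ex 480/em 540) after 30 min, with pre-read for autofluorescence.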
p53 reactivation: mutant p53 re-activation in reporter cells; Potency, µM (titrated, usually from 92.2 µM), for the others: at the highest dose activity change, positive = activation, usual class: activators; actives 0.063% (n = 320,000); AID 504706; H1299 p53-A138V BP100-luciferase reporter, luminescence, 24 h; further: % of control where 0% means no effect; nearly all actives have a fitted effect of over 45% in size
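p53-null H1299 cells stably carrying temperature-sensitive p53-A138V and a BP100-luciferase reporter were pinned with compounds (4-point, 1:5 series) and held 24 hrs at 37 deg C. Luminescence was read 10 min after detection reagent.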
Mm-Cpn inhibitor: M. maripaludis TRiC chaperonin inhibition. Potency, µM (doses to about 76.9 µM), for the others: at the top dose activity, negative = inhibition, hits mostly inhibitors. actives 0.031% (n = 330,000). purified Mm-Cpn ATPase, ADP Transcreener TR-FRET; further: on the % scale 0 is the no-effect control and ±100 the full control effect; nearly all actives have a fitted effect of over 80% in size
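TR-FRET (320 nm excitation; 590 and 665 nm emission) reports ADP made from 10 uM ATP by 25 nM enzyme; compounds were preincubated 10 min, reaction run 30 min, both at 37°C.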
Eya2 inh: inhibitors of human Eya2 phosphatase activity | recombinant Eya2, OMFP fluorescence dephosphorylation (OMFP is methylfluorescein phosphate) | Potency, µM (highest dose often 76.9 µM), inactives show top-dose activity, negative = inhibition, hits mostly inhibitors | actives 0.006% (n = 330,000); further: on the % scale 0 is the no-effect control and ±100 the full control effect
Target sequence (O00167 whole entry, looked up): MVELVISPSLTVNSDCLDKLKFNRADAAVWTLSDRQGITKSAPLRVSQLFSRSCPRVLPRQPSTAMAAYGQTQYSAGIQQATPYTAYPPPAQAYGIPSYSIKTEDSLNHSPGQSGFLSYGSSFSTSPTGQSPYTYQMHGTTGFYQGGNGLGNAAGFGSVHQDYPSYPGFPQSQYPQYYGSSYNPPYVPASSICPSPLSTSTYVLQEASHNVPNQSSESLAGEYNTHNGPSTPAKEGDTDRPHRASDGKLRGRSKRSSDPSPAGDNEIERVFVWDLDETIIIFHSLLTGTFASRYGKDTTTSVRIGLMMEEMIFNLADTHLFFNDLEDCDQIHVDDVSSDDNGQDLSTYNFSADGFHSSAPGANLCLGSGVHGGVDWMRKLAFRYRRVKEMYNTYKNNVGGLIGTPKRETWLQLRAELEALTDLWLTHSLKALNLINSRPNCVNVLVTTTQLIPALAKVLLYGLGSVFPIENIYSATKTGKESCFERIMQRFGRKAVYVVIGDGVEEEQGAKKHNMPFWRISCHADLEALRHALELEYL
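Eya2 protein (added as 0.2 uM solution) was preincubated with compound for 10 min at ambient temperature in 50 mM HEPES pH 7.5, 50 mM NaCl, 5 uM MgCl2, 0.05% BSA, 1 mM DTT. OMFP (added at 50 uM) then reacted 10 min; fluorescence read at 485/525 nm.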
ClpP mod: qHTS Assay for Activators of ClpP. ATP-dependent Clp protease proteolytic subunit (Bacillus subtilis (strain 168)), P80244. purified B. subtilis ClpP, FRET peptide cleavage, 20 min. Potency, µM (top dose mostly 57.5 µM), inactives show at the top dose activity change, negative = active. actives 1.9% (n = 340,000); active means well fitted falling curve with a large enough effect; inconclusive means small, poorly fitted or top-dose-only effect; inactive means no such curve, though single readings can be large or run the other way; further: the source files actives as falling curves though it sought activators and does not explain the sign; nearly all actives have a fitted effect of over 65% in size
Target sequence (P80244 whole entry, looked up): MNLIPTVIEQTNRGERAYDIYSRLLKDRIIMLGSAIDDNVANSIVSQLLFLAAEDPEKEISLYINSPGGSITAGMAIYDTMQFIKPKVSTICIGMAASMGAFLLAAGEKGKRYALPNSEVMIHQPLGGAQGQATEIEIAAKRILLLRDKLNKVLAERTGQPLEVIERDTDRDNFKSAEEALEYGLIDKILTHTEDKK
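Buffer: 100 mM Tris/HCl pH8, 100 mM KCl, 0.05% low protease BSA, 2.5% glycerol, 0.01% Tween-20. ClpP 10 microg/mL final; 20 min RT; delta FRET normalized to ADEP and DMSO controls.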
* marks the source's active call; other numbers are inactive results; ? = inconclusive; . = no result shown; [ ] = another dose, or the depositor's remark. Unless noted, the call rests on the fitted dose curve; in most records, active means well fitted curve in the direction sought with a large enough effect; inconclusive means small, poorly fitted or top-dose-only effect, or another doubt; inactive means no such curve, though single readings can be large; an effect the other way counts as inactive or inconclusive. Potency means the concentration at half of the fitted maximal effect.

SMILES	USP2a block	Integrin act MD	p53 reactivation	Mm-Cpn inhibitor	Eya2 inh	ClpP mod
COC(=O)c1cc2c([nH]c1=O)CC(c1ccccc1)CC2=O (centres undefined)	.	.	.	.	.	4%
CN(C)c1ccc(CCc2ccnc3ccccc23)cc1	.	.	.	.	.	-2%
Cc1ccccc1C(=O)Nc1cccc(-c2nnc(SCC(=O)NCc3ccco3)n2C)c1	.	.	.	.	.	1%
CC(OC(=O)c1ccccc1OCC(=O)Nc1ccc(Br)cc1)C(=O)NC1CCCC1 (centres undefined)	.	.	.	.	.	-4%
C[N+]1(CC(=O)c2ccccc2)CCc2ccccc2C1 (centres undefined)	.	.	.	.	.	0%
O=C(Nc1ccccc1C(=O)Nc1ccccn1)c1ccc([N+](=O)[O-])cc1	3%	0%	3%	1%	0%	32µM*
Cc1cc(Nc2cccc(Br)c2)n2c(nc3ccccc32)c1C#N	.	.	.	.	.	-8%
COc1cc2c(c(O)c1OC)C(=O)C(OC)CCC2 (centres undefined)	2%	19%	7%	1%	-8%	28µM*
Cc1c(C(=O)N/N=C/c2ccc(N(C)C)cc2)[nH]c2ccc(Cl)cc12	-1%	-17%	0%	-2%	-9%	32µM*
Cc1oc2c(CN3CCOCC3)c(O)ccc2c(=O)c1-c1ccc(Br)cc1	-1%	20%	5%	-4%	9%	14µM*
C=C1C=C(C)n2ncc(C(=O)Nc3ccc(C)cn3)c2N1	.	.	.	.	.	-5%
Cc1cc(Cl)ccc1Oc1ncnc2oc(-c3ccccc3)cc12	3%	3%	6%	-1%	14%	25µM*
Nc1nc(NCCCN2CCOCC2)nc(Nc2cccc(F)c2)c1[N+](=O)[O-]	2%	-46%	-7%	-2%	-4%	.
CCOC(=O)c1sc2nc(C(C)C)c3c(c2c1N)CC(C)(C)OC3	0%	16%	-5%	-1%	10%	?
O=C(/C=C/c1ccc2c(c1)OCO2)NCc1ccco1	1%	-12%	?	-1%	6%	28µM*
CCOC(=O)Cn1c(=O)n(C2CCCCC2)c2nc(-c3ccc(C(C)C)cc3)nc(C(N)=O)c21	.	.	.	.	.	-14%
CSc1nc(SCCO)c2sc3nc(-c4ccco4)c4c(c3c2n1)CC(C)(C)OC4	10µM*	20%	28%	-16%	-24%	7%
Cc1ccccc1NC(=O)COC(=O)c1ccccc1OCC(=O)Nc1ccc(Br)cc1	.	.	.	.	.	-2%
CCS(=O)(=O)N1CCCC(C(=O)c2ccc(OC)cc2C)C1 (centres undefined)	-1%	11µM*	0%	-1%	-14%	1%
CC(=O)N1c2ccc(S(=O)(=O)NCC3CCC(C(=O)NCCC(C)C)CC3)cc2CC1C (centres undefined)	.	.	.	.	.	2%
CCOc1cc(/C=N/NC(=O)CNc2cccc(C)c2)ccc1OC(=O)c1ccccc1	-5%	-24%	-5%	-1%	-3%	10µM*
CN(C)CCNC(=O)/C(=C/c1ccc(-c2ccc(Cl)cc2)o1)NC(=O)c1ccccc1	-1%	0%	-18%	-1%	-5%	16µM*
Cn1c2ccccc2c2c(C(=O)NCCCN3CCCC3=O)cn(C3CCCCC3)c(=O)c21	-1%	-28%	-2%	2%	2%	14µM*
CN1CCc2c(sc3c2C(=O)NC(c2ccco2)N3)C1 (centres undefined)	4%	-21%	9%	-2%	-8%	28µM*
Cc1ccc(-c2nc3ccccc3o2)cc1NC(=O)C(C)Oc1ccccc1 (centres undefined)	.	.	.	.	.	5%
SMILES	USP2a block	Integrin act MD	p53 reactivation	Mm-Cpn inhibitor	Eya2 inh	ClpP mod
CCCn1c(=O)c(C(=O)Nc2ncccc2O)c(O)c2ccccc21	3%	2%	13%	-3%	-1%	0%
CC(C)Cc1nc(N2CCN(C(=O)C(C)C)CC2)c(C#N)c2c1CCC2	-5%	12%	8%	-1%	-1%	20µM*
CCCCCCC[C@@H](C/C=C/CCC(=O)N(C)C/C(=C/Cl)C/C(=C\C(=O)N1CC(OC)=CC1=O)OC)OC	-2%	?	32µM*	3%	-5%	0%
Cc1ccc(S(=O)(=O)c2n[nH]n3c2nc(=O)c2ccccc23)cc1	2%	10%	0%	0%	-16%	16µM*
CC(=O)N(CC1CCCO1)c1nnc(-c2ccccn2)s1 (centres undefined)	0%	18%	?	-2%	9%	16µM*
Cc1cc(-c2ccc(C)c(S(=O)(=O)Nc3cccc(C)n3)c2)on1	.	.	.	.	.	32µM*
C=CCNC(=O)c1c2c(nc3ccccc13)-c1ccccc1CC2	-2%	1%	-11%	-2%	-5%	32µM*
CN1CC2(Cc3cc([N+](=O)[O-])ccc31)C(=O)OC(C)(C)OC2=O	.	.	.	.	.	0%
C=CCNC(=O)c1c(N)n(-c2cccc(S(N)(=O)=O)c2)c2nc3ccccc3nc12	-2%	-12%	2%	-1%	22%	14µM*
Cc1ccc(Oc2nc(-c3ccccc3)ncc2S(=O)(=O)c2ccc(C)cc2)cc1	1%	7%	-2%	-3%	-28%	22µM*
CCc1ccc(-c2cc(C(=O)N/N=C/c3c[nH]c4ccccc34)[nH]n2)cc1	-9%	7%	-4%	0%	-6%	-29%
COC(=O)c1[nH]c2cc(OC)c(OC)cc2c1NC(=O)Oc1ccccc1	2%	23%	-4%	-8%	1%	32µM*
CCOc1ccccc1NC(=O)Cc1coc2c(C)c(C)ccc12	.	.	.	.	.	-7%
COc1ccccc1Nc1nc(C)cc(C)n1	1%	2%	24%	-1%	-26%	18µM*
Cc1ccc(NC(=O)C2CCCCC2C(=O)O)cc1Cl (centres undefined)	3%	27%	21%	-4%	-2%	.
C1=CN2CC=Cc3cc(/C=C/c4ccnc5ccccc45)cc(c32)C1	.	.	.	.	.	-17%
S=Cc1ccc(/C=C/c2ccnc3ccccc23)cc1	.	.	.	.	.	-3%
O=C(NCc1ccc(Cl)cc1)c1cc2cccc3c2n1CCS3	.	.	.	.	.	22µM*
CCN(CC)c1ccc(/C=N\NC(N)=O)cc1	-2%	-11%	-6%	-6%	-14%	25µM*
COC(=O)c1ccccc1NC(=O)c1cc2sccc2n1C	2%	14%[7.66 µM]	9%	?	16%	32µM*
